# From the supplement of paper PMC6331611
# ± gives the standard deviation of the averaged measurements. The full ranking holds about 1,600 compounds; the median of “normalized intracellular growth (luminescence, IQM-normalized) in RAW264.7 macrophages” is about 1, and the lowest 2% start at about 0.43. Many of the other results were omitted from the sample, so the lowest values are more common in it than they were.
# Test system: Salmonella enterica serovar Typhimurium SL1344
# Test: normalized intracellular growth (luminescence, IQM-normalized) in RAW264.7 macrophages (fraction of plate interquartile mean); higher = more bacterial growth (less inhibition)
# Settings: 10 µM
Structure (SMILES),normalized intracellular growth (time point: T3 (3 h)),normalized intracellular growth (time point: Tfinal (~6 h))
CN(C)c1ccc(O)c2c1C[C@H]1C[C@H]3[C@H](N(C)C)C(O)=C(C(N)=O)C(=O)[C@@]3(O)C(O)=C1C2=O,1.01 ± 0.091,0.33 ± 0.14
CSCC[C@H](NC(=O)[C@H](Cc1c[nH]c2ccccc12)NC(=O)CCNC(=O)OC(C)(C)C)C(=O)N[C@@H](CC(=O)O)C(=O)N[C@@H](Cc1ccccc1)C(N)=O,1 ± 0.04,0.827 ± 0.23
CCN[C@@H]1C[C@H](N)[C@@H](O[C@H]2OC(CN)=CC[C@H]2N)[C@H](O)[C@H]1O[C@H]1OC[C@](C)(O)[C@H](NC)[C@H]1O,0.986 ± 0.033,0.632 ± 0.25
O=C(O)CCC(=O)OC[C@@H](NC(=O)C(Cl)Cl)[C@H](O)c1ccc([N+](=O)[O-])cc1,0.927 ± 0.048,0.178 ± 0.014
FC(F)(F)COCC(F)(F)F,0.946 ± 0.09,0.9 ± 0.27
O=C(O)c1cn(-c2ccc(F)cc2)c2cc(N3CCNCC3)c(F)cc2c1=O,1.1 ± 0.081,0.00781 ± 0.0016
Cc1cc(O)cc(C)c1Cl,1.03 ± 0.075,1.11 ± 0.071
OC[C@H]1O[C@H](O[C@H]2[C@H](O)[C@@H](O)C(O)O[C@@H]2CO)[C@H](O)[C@@H](O)[C@@H]1O (some centres undefined),0.919 ± 0.086,0.986 ± 0.012
Cc1c2oc3c(C)ccc(C(=O)N[C@@H]4C(=O)N[C@H](C(C)C)C(=O)N5CCC[C@H]5C(=O)N(C)CC(=O)N(C)[C@@H](C(C)C)C(=O)O[C@@H]4C)c3nc-2c(C(=O)N[C@@H]2C(=O)N[C@H](C(C)C)C(=O)N3CCC[C@H]3C(=O)N(C)CC(=O)N(C)[C@@H](C(C)C)C(=O)O[C@@H]2C)c(N)c1=O,0.861 ± 0.057,1.05 ± 0.12
C1CNCCN1,0.991 ± 0.091,0.655 ± 0.077
COc1c(N2C[C@@H]3CCCN[C@@H]3C2)c(F)cc2c(=O)c(C(=O)O)cn(C3CC3)c12,1.41 ± 0.1,0.00827 ± 0.001
CC[C@H]1OC(=O)[C@H](C)[C@@H](O[C@H]2C[C@@](C)(OC)[C@@H](O)[C@H](C)O2)[C@H](C)[C@@H](O[C@@H]2O[C@H](C)C[C@H](N(C)C)[C@H]2O)[C@](C)(OC)C[C@@H](C)C(=O)[C@H](C)[C@@H](O)[C@]1(C)O,1.09 ± 0.015,0.976 ± 0.071
CCCCCCc1ccc(O)cc1O.Nc1c2ccccc2nc2ccccc12,0.891 ± 0.014,1.07 ± 0.012
Nc1nc(=O)[nH]cc1F,1.07 ± 0.058,1.28 ± 0.1
CN(C)CCc1c[nH]c2ccc(CS(=O)(=O)N3CCCC3)cc12,0.989 ± 0.027,1.14 ± 0.15
CN(C)c1cnccn1,0.967 ± 0.046,0.904 ± 0.32
C=NC(C(=O)NC1C(=O)N2C1SC(C)(C)C2C(=O)O)c1ccccc1 (centres undefined),0.959 ± 0.021,1.04 ± 0.011
CCC(=O)O[C@H]1[C@H](O[C@@H]2[C@@H](C)[C@H](O[C@H]3C[C@@](C)(OC)[C@@H](O)[C@H](C)O3)[C@@H](C)C(=O)O[C@H](CC)[C@@](C)(O)[C@H](O)[C@@H](C)C(=O)[C@H](C)C[C@@]2(C)O)O[C@H](C)C[C@@H]1N(C)C,0.792 ± 0.092,0.901 ± 0.065
CCCCC(CC)CCC(CC(C)C)OS(=O)(=O)O (centres undefined),1.03 ± 0.031,1.1 ± 0.03

Structure (SMILES),normalized intracellular growth (time point: T3 (3 h)),normalized intracellular growth (time point: Tfinal (~6 h))
CCOC(=S)SSC(=S)OCC,0.994 ± 0.036,0.924 ± 0.067
CC(=O)Nc1ccc(C(=O)O)cc1,1.06 ± 0.055,0.967 ± 0.1
NC(=O)CCCCC1CCSS1 (centres undefined),0.996 ± 0.093,0.817 ± 0.12
CC(=O)N[C@@H](CCC(N)=O)C(=O)O,0.959 ± 0.023,0.942 ± 0.11
CN(C)c1ccc(C(=C2C=CC(=[N+](C)C)C=C2)c2ccc(N(C)C)cc2)cc1,0.8927 ± 0.0022,0.931 ± 0.03
CCCc1nc(C(C)(C)O)c(C(=O)O)n1Cc1ccc(-c2ccccc2-c2nnn[nH]2)cc1,1.027 ± 0.0089,1.118 ± 0.0057
CC(C(=O)O)c1ccc(CC2CCCC2=O)cc1 (centres undefined),1.05 ± 0.055,1.06 ± 0.064
NCc1ccc(S(N)(=O)=O)cc1,0.686 ± 0.071,0.0766 ± 0.0043
C[C@]12C=CC(=O)C=C1CC[C@@H]1[C@@H]2[C@@H](O)C[C@@]2(C)[C@H]1CC[C@]2(O)C(=O)COP(=O)(O)O,0.954 ± 0.029,1.16 ± 0.24
CC/C=C\C/C=C\C/C=C\C/C=C\C/C=C\C/C=C\CCC(=O)O,0.977 ± 0.069,1.02 ± 0.09
CC[C@H]1OC(=O)[C@H](C)C(=O)[C@H](C)[C@@H](O[C@@H]2O[C@H](C)C[C@H](N(C)C)[C@H]2O)[C@](C)(OC)C[C@@H](C)C(=O)[C@H](C)[C@H]2N(CCCCn3cnc(-c4cccnc4)c3)C(=O)O[C@]12C,1.01 ± 0.086,0.0132 ± 0.0042
O=S(=O)(O)CCCS(=O)(=O)O,1.01 ± 0.095,0.9 ± 0.34
O=c1[nH]cnc2c1ncn2[C@@H]1O[C@H](CO)[C@@H](O)[C@H]1O,0.917 ± 0.048,0.976 ± 0.13
O=C(OCc1ccccc1)c1ccccc1,0.966 ± 0.057,0.928 ± 0.069
C[N+]1(C)[C@@H]2CC[C@H]1C[C@@H](OC(=O)C(O)c1ccccc1)C2 (some centres undefined),0.968 ± 0.056,1.06 ± 0.025
CO/N=C(\C(=O)N[C@@H]1C(=O)N2C(C(=O)O)=C(CSc3nc(=O)c(O)nn3C)CS[C@H]12)c1csc(N)n1,0.891 ± 0.022,0.311 ± 0.035
NC(=O)c1ccccc1O,1.04 ± 0.085,0.978 ± 0.036
COc1ccc(CN(CCN(C)C)c2ncccn2)cc1,1.1 ± 0.06,1.1 ± 0.093
